Assay results: PMC4336329 (PLoS ONE, 2015)
The campaign covered roughly 310,000 compounds. About 2,200 (0.71%) showed an effect of 50% or more. Effects have a minus sign here. This excerpt belongs to a sample that is enriched for strong results.

target: human ether-à-go-go-related gene (hERG) potassium channel (human, UniProt Q12809); assay: primary screen, population patch clamp on CHO cells stably expressing hERG; higher = less effect of the substance
Sequence (Q12809 whole entry, looked up): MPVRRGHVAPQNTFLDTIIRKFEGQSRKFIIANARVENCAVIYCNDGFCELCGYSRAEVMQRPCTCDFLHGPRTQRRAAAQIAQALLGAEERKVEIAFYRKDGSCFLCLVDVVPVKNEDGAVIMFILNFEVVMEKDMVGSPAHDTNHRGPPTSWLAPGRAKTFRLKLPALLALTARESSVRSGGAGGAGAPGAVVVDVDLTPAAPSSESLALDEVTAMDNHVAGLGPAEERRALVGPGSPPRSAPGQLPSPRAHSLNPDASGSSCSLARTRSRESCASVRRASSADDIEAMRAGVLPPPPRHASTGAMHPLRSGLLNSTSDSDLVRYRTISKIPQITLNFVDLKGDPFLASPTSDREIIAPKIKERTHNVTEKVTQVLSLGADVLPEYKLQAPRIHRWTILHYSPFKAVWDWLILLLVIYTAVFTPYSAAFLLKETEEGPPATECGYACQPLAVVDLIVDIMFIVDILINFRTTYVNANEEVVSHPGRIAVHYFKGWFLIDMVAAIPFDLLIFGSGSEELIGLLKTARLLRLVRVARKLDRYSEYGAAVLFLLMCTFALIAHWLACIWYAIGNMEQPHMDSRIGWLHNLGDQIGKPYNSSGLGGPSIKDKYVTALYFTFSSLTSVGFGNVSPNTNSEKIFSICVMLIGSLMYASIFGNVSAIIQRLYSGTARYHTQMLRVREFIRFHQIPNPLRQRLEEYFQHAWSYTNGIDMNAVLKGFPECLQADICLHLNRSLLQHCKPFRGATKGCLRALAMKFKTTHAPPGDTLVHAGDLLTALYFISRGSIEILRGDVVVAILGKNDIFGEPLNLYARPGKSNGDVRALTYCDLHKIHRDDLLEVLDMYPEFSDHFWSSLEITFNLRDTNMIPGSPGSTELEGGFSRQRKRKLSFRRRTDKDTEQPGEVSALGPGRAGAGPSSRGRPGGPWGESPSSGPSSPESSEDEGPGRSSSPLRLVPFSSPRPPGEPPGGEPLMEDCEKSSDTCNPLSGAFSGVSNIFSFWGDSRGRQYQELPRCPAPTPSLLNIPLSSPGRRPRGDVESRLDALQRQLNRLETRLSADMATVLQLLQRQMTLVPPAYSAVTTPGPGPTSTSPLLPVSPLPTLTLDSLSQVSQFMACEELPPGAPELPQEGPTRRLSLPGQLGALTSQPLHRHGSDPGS

Structure (SMILES) | hERG current change (%, negative = inhibition) at 1uM
Cl.O=C(CCN1CCN(C/C=C/c2ccccc2)CC1)Nc1ccccc1Cl | -47.6%
O=C(Nc1c(C(=O)N2CCC(N3CCCCC3)CC2)oc2ccccc12)c1c(F)cccc1F | -5.22%
COc1ccc(CCC(=O)Nc2ccc(Cn3ccnc3)cc2)cc1 | 10.4%
CCOC(=O)c1oc2ccccc2c1NC(=O)COc1cccc(OC)c1 | 14.2%
O=[N+]([O-])c1ccc(OCC(O)CN(C2CCCCC2)C2CCCCC2)cc1 (centres unmarked) | -80.4%
COc1cc(C(=O)Nc2ccc3nc4n(c(=O)c3c2)CCCCC4)cc(OC)c1OC | -1.94%
Cc1ccc(S(=O)(=O)NCc2ccc(C(=O)NCCCN3CCC(Cc4ccccc4)CC3)cc2)cc1 | -52.4%
C#CCOCCOCCOCCNc1nc(N2CCN(C(=O)[C@H](CCC(=O)O)n3cc(C(N)Cc4ccc(O)cc4)nn3)CC2)nc(N2CCN(C(=O)[C@H](CCC(=O)O)n3cc(C(N)Cc4ccc(O)cc4)nn3)CC2)n1.Cl (some centres unmarked) | 12.3%
Cc1ccc(S(=O)(=O)Nc2ccc3c(c2)nc(CCN2CCCC2)n3C)cc1 | -13.7%
CON(c1nc(Cl)nc(N(C)C)n1)S(=O)(=O)c1ccccc1Cl | 6.38%
CC1CCC(C(C)C)C(OC(=O)Cn2c(-c3ccc(Br)cc3)[n+](C)c3ccccc32)C1.[Cl-] (centres unmarked) | -60.7%
CC(C)CCNC(=O)c1c(N)n(Cc2ccc3c(c2)OCO3)c2nc3ccccc3nc12 | 11.9%
COc1cccc(CN(C)CC(=O)NCc2ccccc2Cl)c1OC | 10.6%
CCC(=O)n1nc(-c2ccc(Cl)cc2)nc1NCc1ccccc1 | 8.9%
O=c1nc(-c2ccccc2)n(-c2ccccc2)c2ncccc12 | 10.8%
CCCCCCCCCCOC(=O)Cn1c(COc2cccc(OC)c2)[n+](C)c2ccccc21.[Cl-] | -37.3%
O=C1c2ccccc2C(=O)N1CSc1ncccn1 | 1.65%
Cc1ccc(-n2nnnc2SCC(=O)Nc2ccccc2-c2ccccc2)cc1C | 2.73%
CC(C)Cc1ccc(C(C)C(N)=NCCc2ccccc2)cc1.Cl (centres unmarked) | -16%
Cc1ccc(-n2ccnc2SCC(=O)N(CC(C)C)C2CCS(=O)(=O)C2)c(C)c1 (centres unmarked) | -3.07%
COc1cccc(N2CC(O)=C(c3nc4ccccc4c(=O)[nH]3)C2=N)c1 | 6.93%
Cc1cccc(C)c1NC(=O)NC1(C(=O)NCc2ccncc2)CCCCC1 | 12.6%
CCOC(=O)C1(CCCc2ccccc2)CCN(C(=O)C2CCCO2)CC1 (centres unmarked) | 5.58%
Cc1cc(C)cc(N2C(=O)NC(=O)/C(=C\c3cccn3-c3ccccc3)C2=O)c1 | -0.0202%

Structure (SMILES) | hERG current change (%, negative = inhibition) at 1uM
O=C(O)CN1CCN(c2ncc(C(F)(F)F)cc2Cl)CC1 | 12.6%
CNc1sc(C(=O)c2ccc(F)cc2)c(N)c1-c1nc2ccccc2s1 | 5.15%
COc1ccc(N2CCN(C(=O)Cn3cnc4c(cnn4-c4ccccc4)c3=O)CC2)cc1 | 5.22%
Cc1cccn2c(=O)c3cc(C(=O)NCCc4ccccc4)c(=N)n(CC4CCCO4)c3nc12 (centres unmarked) | -91%
COCCCn1c(=NC(=O)c2ccccc2)c(C#N)cc2c(=O)n3cccc(C)c3nc21 | -49%
OCCC1CN(C2CCN(c3ccccc3F)CC2)CCN1Cc1ccccc1 (centres unmarked) | -1.66%
CCOc1cc(C)ccc1OCc1nnc(SCC(=O)c2cccc([N+](=O)[O-])c2)n1CC | -1.84%
CC(=O)N1CCN(c2nc(-c3cccs3)nc3ccccc23)CC1 | -49.4%
CC1(C)C(=O)N(CCN2CCC(C(=O)c3ccc(F)cc3)CC2)c2ccccc21.Cl | -60.8%
COc1cc2c(cc1OC)CN(CC(=O)Nc1ccc3c(c1)OCO3)CC2 | 14.5%
COCc1cc(=O)[nH]c(Nc2nc(C)c3cc(OC)ccc3n2)n1 | 10%
CCn1c(NC(=O)C(C)C)c2ccccc2nc1=O | 2.18%
C=Cc1ccc2c(c1)OCCOCCOCCOCCOCCO2 | -70.2%
Cc1ccc(NC(=O)CSc2nnc(-c3ccco3)o2)c(C)c1 | 17.5%
Cc1c(S(=O)(=O)N2CCN(c3cccc(Cl)c3)CC2)c(=O)n(C)c(=O)n1C | 5.16%
CCC(=O)Nc1nc(C)c(C(=O)N2CCCCC2)s1 | 12.8%
Cc1ccc(C(=O)N2CCN(CCNC(=O)C(=O)NC(C)C)CC2)cc1 | 7.95%
CCN1C(=C(C#N)C#N)C=Cc2ccccc21 | 15.9%
Cc1cccc(C)c1Nc1nnc(SCC(=O)c2ccc(Br)s2)s1 | 12.4%
CC(=O)c1ccc(C(=O)N2CCCC(N3CCN(c4ccc(F)cc4)CC3)C2)s1 (centres unmarked) | -51.3%
O=C(NCCN1CCOCC1)c1cc2c(=O)n3ccccc3nc2n1Cc1ccccc1 | 8.53%
CCOC(=O)c1ccc(NC(=O)N2C[C@@H]3C[C@@H](C2)c2cccc(=O)n2C3)cc1 | 7.4%
CCN(CC)CCN(Cc1cc2ccc(C)cc2[nH]c1=O)C(=O)NC1CCCCC1 | -23.9%
Cn1c(=O)[nH]c(=O)c2c1nc(SCCN1CCCCC1)n2Cc1ccccc1 | -81.6%

Structure (SMILES) | hERG current change (%, negative = inhibition) at 1uM
O=c1c(C=NCCCn2ccnc2)c(-c2ccccc2)[nH]n1-c1nc2ccccc2s1 | -26.9%
CC(C(=O)N(C)Cc1ccccc1)N1CCN(C/C=C/c2ccccc2)CC1 (centres unmarked) | -73.5%
O=C(c1cccc(S(=O)(=O)NCc2ccccc2)c1)N1CCCCC1 | 9.32%
O=[N+]([O-])c1cc([N+](=O)[O-])c2nonc2c1Nc1ccc(O)cc1 | 2.03%
CCCCN(CCCC)CCCNC(=O)C12CN(Cc3ccccc3)CC1C(c1cccc([N+](=O)[O-])c1)=NO2 (centres unmarked) | -53.1%
Cc1ccc(C)c(-n2ccnc2SCC(=O)O)c1 | 14.4%
Cc1cc(N2CCN(c3ccccc3)CC2)n2ncnc2n1 | -7.73%
CCOC(=O)c1ccc(NC(=S)N(CCN2CCCCCC2)Cc2ccco2)cc1 | -87.2%
C(=C\c1ccccc1)/CSc1nnc(-c2cccnc2)n1Cc1ccco1 | -51.9%
CC(C)c1ccc(C(=O)NCCCN2CCOCC2)cc1 | 2.78%
Brc1ccc(-c2cnco2)cc1 | 9.53%
CCCCCCn1c(CN2CCN(Cc3ccccc3)CC2)nc2c1c(=O)n(C)c(=O)n2C | -47.2%
COc1ccccc1-n1c(SC(C)C(=O)NCC2CCCO2)nc2cc(Cl)ccc2c1=O (centres unmarked) | 12.1%
COc1ccc(C(=O)Oc2cc(C)c(CN3CCOCC3)cc2C)cc1OC | -1.52%
Cc1ccc(CN2C(=O)C3CCCN3c3ncccc32)cc1 (centres unmarked) | 12.7%
CC(C)Cn1c(N)c(C(=O)NCCN2CCOCC2)c2nc3ccccc3nc21 | -71.5%
CC(C)CCNC(=O)Cc1csc(-c2ccccc2)n1 | 6.54%
CCN(CC)c1ccc(NC(=O)CN2CCN(CC(=O)Nc3ccc(OC)cc3)CC2)cc1 | -59.5%
COCCCNC(=O)CC(C)c1ccccc1 (centres unmarked) | 8.27%
O=C(Nc1nc(-c2ccccn2)cs1)c1ccc(F)c(S(=O)(=O)N2CCOCC2)c1 | 5.44%
CCN(CC(=O)NCc1ccc(F)cc1)C(=O)c1ccc(Cl)cc1 | -2.66%
O=C(Cn1nnc(-c2ccccc2-n2cnnn2)n1)c1ccccc1 | 5.12%
CSc1n[nH]c(NC2=CC(=O)CCC2)n1 | 15%
CCOc1ccccc1N1CCN(CC(=O)Nc2ccccc2C(=O)NC2CC2)CC1 | -23.5%

Structure (SMILES) | hERG current change (%, negative = inhibition) at 1uM
COc1cccc(C(=O)NC2CC3CCCC(C2)N3S(=O)(=O)c2ccccc2)c1 (centres unmarked) | -8.93%
COc1ccccc1C1CCN(Cc2ccc(Cl)c(Cl)c2)CC1 | 10.4%
COc1ccc(C(=O)Nc2ccccc2C(=O)Nc2ccc(C(=O)O)cc2)cc1 | 15%
Cc1cc(NC(=O)CSc2nc3c(c(=O)n2-c2ccc(Br)cc2)SCC3)no1 | 6.41%
COc1ccccc1Nc1nc(N)nc(CN2CCC(Cc3ccccc3)CC2)n1 | -95.7%
COc1ccc(/C=C/CN2CCN(CCc3ccccc3)C(CCO)C2)cc1 (centres unmarked) | -61.7%
COc1ccc(NC(=S)Nc2ccc(OC)cc2OC)c(OC)c1 | 17.8%
CC(C)n1c(/C=C/[C@H](O)C[C@H](O)CC(=O)[O-])c(-c2ccc(F)cc2)c2ccccc21.[Na+] | 11.8%
COc1ccc(NC(C)=O)cc1S(=O)(=O)N1CCN(C/C=C/c2ccccc2)CC1 | -48.1%
COc1ccc(CCNC(=O)c2c(C)nc3ccccn23)cc1OC | -9.75%
Cc1cc(C)n(-c2cc(N3CCN(C(=O)c4ccc(C(C)(C)C)cc4)CC3)ccc2[N+](=O)[O-])n1 | 3.39%
O=C(CSc1ccc2nnc(-c3ccccc3)n2n1)NCc1ccc2c(c1)OCO2 | -71%
COc1ccc(CCNC(=O)C2CCN(Cc3nc(-c4ccccc4F)oc3C)CC2)cc1OC | -17.3%
CCOc1ccc(OCC(=O)N2CCC3(CC2)CC(=O)c2ccccc2O3)cc1 | -56.8%
COc1ccc(CN2CCN(CCCc3ccccc3)C(CCO)C2)c(O)c1 (centres unmarked) | -71.2%
COc1ccc(CNC(=O)C2(CC3CC(c4ccccc4)=NO3)CCN(C(=O)c3cccc(O)c3)CC2)cc1 (centres unmarked) | 8.84%
CC1CN(c2ccc([N+](=O)[O-])c(N3CCCCC3)c2)CCN1 (centres unmarked) | 8.07%
O=C(CCc1nc(-c2ccccc2Cl)no1)NC1CCCC1 | 1.7%
CC(OC(=O)c1cccs1)C(=O)NC1CC1 (centres unmarked) | 7.03%
COc1ccc(N2CCN(C(=O)c3nc4nc(C)cc(C)n4n3)CC2)cc1 | 7.39%
CCOc1ccc(C(=O)CCC(=O)N(CC)CC(=O)NCc2ccc(Cl)cc2)cc1 | -8.36%
OCCC1CN(Cc2cccc(-c3ccco3)c2)CCN1Cc1ccsc1 (centres unmarked) | -17.3%
O=C(C1CCCN1S(=O)(=O)c1cccc2nsnc12)N1CCN(c2ccccc2)CC1 (centres unmarked) | -1.72%
